# LDHA inh: inhibitors of human lactate dehydrogenase A | activity change, % (values are at about 110 or 230 µM) | AID 1347041 | 0.15% of 480,000 active | P00338 | purified LDHA, NADH/diaphorase-resazurin fluorescence; hits give low values; in the data active = activity change below about -30%; inconclusive = mostly about -25% to -30%;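 also: plate controls were DMSO wells for no effect and wells without enzyme for full effect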
#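 Resorufin fluorescence (ex540/em590), read at 0 and 20 min after diaphorase/resazurin addition, reports the NADH left after a 5 min room-temperature reaction of 2 nM human LDH5 with 0.06 mM NADH and 0.2 mM pyruvate.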
# PI5P4K alpha inh: PI5P4K alpha (human) kinase inhibition | P48426 | PI5P4Kalpha enzyme, ADP-Glo luminescence, 60 min; hits give low values | max response, % | 1.2% of 330,000 active | AID 652105; active = max response of -50% or lower; inconclusive = between -30% and -50%; inactive = -30% or higher; also: value at the top dose of about 77 µM; % is scaled to controls: 0 for no effect and ±100 for the full control effect
# Target sequence (P48426 whole entry, looked up): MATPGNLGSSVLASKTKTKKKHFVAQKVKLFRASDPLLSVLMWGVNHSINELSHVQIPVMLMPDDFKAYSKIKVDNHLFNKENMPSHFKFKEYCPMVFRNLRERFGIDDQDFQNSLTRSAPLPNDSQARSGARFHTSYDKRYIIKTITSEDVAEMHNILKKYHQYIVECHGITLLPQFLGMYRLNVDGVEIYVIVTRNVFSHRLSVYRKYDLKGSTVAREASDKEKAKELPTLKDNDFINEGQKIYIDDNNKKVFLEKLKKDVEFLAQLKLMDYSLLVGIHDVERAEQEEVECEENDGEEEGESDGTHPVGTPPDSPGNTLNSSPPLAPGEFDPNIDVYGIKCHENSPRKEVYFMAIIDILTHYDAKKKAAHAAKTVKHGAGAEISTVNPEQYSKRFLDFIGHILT
#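 ADP-Glo luminescence end-point after a 60 min room-temperature kinase reaction. PI5P4Kalpha and substrate in HEPES pH 7.4 buffer with EGTA, 0.1% CHAPS and 5% DMSO; ATP at 5 microM final.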
# D3 ag: agonists of human D3 dopamine receptor; max activation, %; D3R DiscoveRx beta-arrestin cells, luminescence, 90 min; 0.58% of 410,000 active; in the data active = max activation above about 30%; also: 0% is about no effect
#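 Agonist mode: compounds and dopamine controls were applied to plated cells for 90 min at 37 degrees C after an overnight attachment at 1500 cells/well. Luminescent read-out followed 30 - 60 minutes at room temperature with DiscoveRx detection reagent.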
# PI4K2A block: blocks human PI4K2A kinase activity | 0.13% of 420,000 active | purified PI4K2A, ADP-Glo luminescence, 1 h; hits give low values | AID 1346378 | Q9BTU6 | activity change, negative = inhibition, % at 76.9 µM; in the data active = activity change below about -50%; inconclusive = mostly about -30% to -49%;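 also: -100% = wells without enzyme as full effect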
#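 PI4K2A activity was measured by ADP-Glo luminescence: enzyme (4 ug/mL stock) and phosphatidylinositol (1.2 mM stock) in Tris pH 7.5/MgCl2/EGTA/Triton X-100 buffer were reacted with ATP (300 microM stock) for one hour at ambient temperature.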
# D3 antag: D3 dopamine receptor (human) antagonism | AID 652054 | 2.5% of 360,000 active | max response, negative = inhibition, % | D3R cells, DiscoveRx beta-arrestin luminescence, antagonist mode; hits give low values | P35462; in the data active = max response below about -50%; inconclusive = no clear call, values can overlap the other calls; also: % is scaled to controls: 0 for no effect and ±100 for the full control effect
#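 Cells plated overnight at 1500 cells/well, then exposed to library compounds with dopamine controls for 90 minutes at 37 degrees C. DiscoveRx reagent added for 30–60 minutes at room temperature; luminescence read, quantitative HTS format.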
# * marks the source's active call; other numbers are inactive results; ? = inconclusive; / = no result shown; ! = a repeat was not active. Most compounds without a hit are left out; they make up all but 3.3% or so of the library.
SMILES,LDHA inh,PI5P4K alpha inh,D3 ag,PI4K2A block,D3 antag
COc1ccc(-c2csc(N3CCN(c4cc(C)nc5ccccc45)CC3)n2)cc1OC,-7,6,32*,-5,76
CC1(C)S[C@@H]2[C@H](NC(=O)C(N)c3ccccc3)C(=O)N2[C@H]1C(=O)OC1OC(=O)c2ccccc21 (stereo not given in full),/,/,4,/,/
N#Cc1cc([N+](=O)[O-])c(-n2nnc3ccccc32)c([N+](=O)[O-])c1,14,/,-2,4,-58*
Cc1ccccc1NC(=O)c1ccc(NS(=O)(=O)c2cc(C(C)(C)C)cc(C)c2C)cc1,-4,-10,-26,1,-57*
Cc1cc(C(C)(C)C)cc(S(=O)(=O)Nc2cccc(C(=O)O)c2)c1C,0,/,1,5,43
COc1ccc(N(C(=O)C(C)(C)C)C2C=CS(=O)(=O)C2)c(OC)c1 (stereo not given),6,/,/,/,/
O=C(NCCc1ccc(Cl)cc1)c1ncn[nH]1,-2,-3,-1,-2,7
O=S(=O)(Nc1nc2ccccc2[nH]1)c1ccc(Cl)cc1,-3,/,-6,-5,-22
CCOc1ccc(Oc2ccc(NC(=O)c3cc(=O)[nH]c4ccccc34)cc2)cc1,12,/,/,/,/
CCC(CC)C(CNC(=O)Cc1n[nH]c(=O)c2ccccc12)N1CCOCC1 (stereo not given),-13,/,/,/,/
C#CCNC(=O)C1=C[C@@H](c2ccc(C#C)cc2)C[C@@H](OCCCCO)O1,3,-56*,3,-24,17
Cc1[nH]c2ccccc2c1C(=O)CN1CCN(C/C=C/c2ccccc2)CC1,0,1,-3,5,-3
CC1OC(OCC2OC(Oc3c(-c4ccc(O)cc4)oc4cc(O)cc(O)c4c3=O)C(O)C(O)C2O)C(O)C(O)C1O (stereo not given),9,-67*,12,-6,-16
O=C(Nc1ccc([N+](=O)[O-])cc1Cl)c1cc(Cl)ccc1O,-17,0,5,2,35
Cc1cc(C)c2c(CN3CCN(C/C=C/c4ccccc4)CC3)cc(=O)oc2c1,10,0,-2,1,-64*
O=C1CCCCC(=O)[C@H](O)C[C@H](COCc2ccccc2)O1,0,-7,91*,5,0
COc1ccc(/C=C2\Oc3cc(OS(=O)(=O)c4ccc(C)cc4)ccc3C2=O)cc1,-1,/,/,/,/
CCOc1ccccc1NC(=O)c1cc2c(C)nn(-c3ccccc3)c2s1,/,/,/,0,/
Nc1nc(N)c2cc([N+](=O)[O-])ccc2n1,-30*,-22,2,6,-2
CCCNc1c(NC(=O)NCCc2ccccc2)c(=O)oc2ccccc12,3,/,/,/,/
O=C(C[n+]1ccccc1)Nc1ccc(Cl)c([N+](=O)[O-])c1,-3,-3,-4,5,-14
O=C(CC(=O)c1ccccc1Cl)c1ccccc1Cl,-23,/,/,/,/
CC1(C)CC(=O)C(C(C2=C(O)CC(C)(C)CC2=O)c2ccc([N+](=O)[O-])cc2)C(=O)C1 (stereo not given),12,-6,-12,0,-1
CSCCC(=O)N(C)CC1CCN(CCc2cccc(C(F)(F)F)c2)CC1,-2,0,-16,-3,-7
O=C(c1ccco1)N1CCN(CCCCOc2cccc3ccccc23)CC1,4,-2,38*,-1,?
SMILES,LDHA inh,PI5P4K alpha inh,D3 ag,PI4K2A block,D3 antag
CCOC(=O)C1CCN(Cc2cnc(Oc3ccc(OC)cc3)s2)CC1,-8,-4,3,-1,-55*
N[C@@H](Cc1cc(I)c(Oc2ccc(O)c(I)c2)c(I)c1)C(=O)O,-35*!,-82*!,-7,-3,6
c1ccc(C2OC3c4cccc5cccc(c45)C3N2c2ccccc2)cc1 (stereo not given),10,10,-5,11,-59*
Cc1ccc(NC(=S)N/N=C/c2c(Cl)cccc2Cl)c(C)c1,0,15,-6,1,-60*
COc1ccc2c(c1)CCC1C2=NN(/C(C)=C/C(C)=O)C1c1cccc(F)c1 (stereo not given),25,3,2,-1,-58*
O=C(c1ccco1)N(Cc1ccc(Cl)cc1)C1CCS(=O)(=O)C1 (stereo not given),-6,20,38*,-2,-4
O=[N+]([O-])c1cccc(/C=N\N2CCN(Cc3ccccc3Cl)CC2)c1,0,8,-1,3,-78*
O=S(=O)(O)c1cc(Cl)cc(N=Nc2ccc(O)cc2O)c1O,13,-98*,-9,-18,-21
c1ccc(N2CCN(Cc3ccc4c(c3)OCO4)CC2)nc1,-6,1,47*,9,?
COc1ccc2[nH]c(=O)c(CN(c3ccccc3OC)S(=O)(=O)c3ccccc3)cc2c1,0,-7,-4,-8,51
COC(=O)c1ccccc1-c1c2ccc(=N)cc-2oc2cc(N)ccc12,-58*,-8,-36,-1,-64*
CCc1ccc(S(=O)(=O)NC(=S)NC2CCCCC2)cc1,-10,-17,-5,4,-67*
COC(=O)NC(NC(=O)c1ccccc1)C(Cl)(Cl)Cl (stereo not given),10,/,/,/,/
COc1cccc(C(=O)Nc2ccc3oc(-c4cccc(Br)c4)nc3c2)c1,10,/,/,/,/
CCc1nnsc1C(=O)NC(C)c1ccc(OC2CCCC2)c(OC)c1 (stereo not given),6,/,/,/,/
OCCN1CCN(CC/C=C2/c3ccccc3Sc3ccc(Cl)cc32)CC1,-6,24,0,-4,-12
O=C1C2CCCN2C(=O)N1CCCCN1CCN(c2ccc(F)cc2)CC1 (stereo not given),-2,3,-9,-3,-75*
N#Cc1c(NC(=O)CN2CCOCC2)oc(-c2ccccc2)c1-c1ccccc1,1,-10,-3,16,-59*
COc1ccc(C(=O)Oc2ccc3oc(=O)sc3c2)cc1,-3,-7,3,?,-52*
NC(=O)c1cc2ccccc2nc1N,4,/,/,/,/
CC1CCC2(CC1)NC(=O)N(NC(=O)c1nn(C)c(=O)c3ccccc13)C2=O (stereo not given),5,/,/,/,/
O=c1[nH]c2ccccc2c(O)c1O,65,-96*,14,-6,-2
COc1ccc(OC)c(Nc2nc(=O)c3cccnc3s2)c1,4,-89*,-4,-22,-10

# From PubChem
